Source: PubChem BioAssay AID1851 (National Center for Advancing Translational Sciences (NCATS), 2009)
Values joined by “and” are separate entries in the source; they are usually repeats but may differ in a detail not shown here. Identical values can stand only once. Among all 16,000 compounds or so, about 2,600 (16%) were called active. Another 20% or so got no clear call; they are omitted. Calls follow the shape of the dose curve; as a rule, active = well fitted curve in the direction sought with a large enough effect; inconclusive = small, poorly fitted or top-dose-only effect, or effect the other way; inactive = no such curve, though single readings can be large or run the other way. A selection follows.

These compounds were tested against Cytochrome P450 2D6 (Homo sapiens) (UniProt P10635) (assay: Cytochrome panel assay with activity outcomes). Conditions: recombinant CYP, pro-luciferin dealkylation, luminescence, p450-cyp2d6; series mostly up to 57.1 µM.
% is scaled to controls: 0 for no effect and ±100 for the full control effect.

Sequence of Cytochrome P450 2D6 (Homo sapiens) (P10635 whole entry, looked up): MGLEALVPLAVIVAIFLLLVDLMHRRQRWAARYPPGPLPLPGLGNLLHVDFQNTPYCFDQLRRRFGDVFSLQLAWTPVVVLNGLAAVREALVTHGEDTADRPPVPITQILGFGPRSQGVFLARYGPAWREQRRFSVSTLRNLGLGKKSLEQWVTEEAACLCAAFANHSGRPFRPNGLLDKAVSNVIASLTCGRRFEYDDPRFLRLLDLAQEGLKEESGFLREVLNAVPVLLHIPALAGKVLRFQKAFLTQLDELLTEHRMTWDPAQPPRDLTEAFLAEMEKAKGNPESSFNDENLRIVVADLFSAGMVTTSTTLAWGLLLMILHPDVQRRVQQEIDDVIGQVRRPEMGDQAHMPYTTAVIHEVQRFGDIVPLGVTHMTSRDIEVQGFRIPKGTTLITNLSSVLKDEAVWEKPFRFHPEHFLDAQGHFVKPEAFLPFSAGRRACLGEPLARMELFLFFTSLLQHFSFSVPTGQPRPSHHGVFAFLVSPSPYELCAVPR

Row | SMILES | AC50 | activity, negative = inhibition
1 | COC(=O)N1CCC2(CCCN(Cc3ccc(C#N)cc3)C2)CC1 | 0.316 µM (active) | –
2 | C[C@@H]1C[C@@H]2[C@H]3CCC4=CC(=O)C=C[C@]4(C)[C@]3(Cl)[C@@H](O)C[C@@]2(C)[C@@]1(O)C(=O)CO | inactive | –
3 | CC(C)(CO)[C@H](O)C(=O)NCCCO | inactive | –
4 | O=C(N/N=C/c1ccc(Cl)cc1)Nc1ccccc1 | inactive | –
5 | COc1ccc(/C=N/n2cnc3c([nH]c4ccc(Br)cc43)c2=O)cc1CN1CCOCC1 | inactive | –
6 | N[C@@H](CSC(=O)c1ccccc1)C(=O)O | – | 9.96% [at 11.4 µM] (inactive)
7 | Nc1nc2c(ncn2COCCO)c(=O)[nH]1 | inactive | –
8 | Cc1cnc(CNc2ncnc3ccc(-c4ccc5c(c4)OCO5)cc23)cn1 | 12.6 µM (active) | –
9 | N#C/C(=C(/O)CN1CCCCC1)c1nc(-c2ccc(Cl)cc2)cs1 | inactive | –
10 | O=C1Nc2ccc([N+](=O)[O-])cc2C1(O)N1CCCCCC1 (centres undefined) | inactive | –
11 | C[C@@]1(C(NC(=O)Cc2ccc(C(F)(F)F)cc2)c2ccc(-c3ccccc3)cc2)C[C@H]1C1CCCCC1 (some centres undefined) | inactive | –
12 | O=C1CC[C@H](NC(=O)c2ccccc2)C(=O)N1 | – | 1.49% [at 11.4 µM] (inactive)
13 | CCC(=O)c1ccc2c(c1)N(CCCN(C)C)c1ccccc1S2 | 2 µM (active) | –
14 | CN(C)CCCN1CCC2(CCC(C(C)(C)C)CC2)CC1 | – | 9.19% [at 11.4 µM] (inactive)
15 | Cc1ccc(CSc2nc3c(c(SCC(=O)O)n2)CCCC3)cc1 | inactive | –
16 | O=C(OCCNC(=O)c1ccc2ccccc2n1)c1ccc(F)cc1 | 15.8 µM (active) | –
17 | COc1ccc(C(=O)N2CCCCC2)cc1S(=O)(=O)Nc1ccccc1 | inactive | –
18 | COc1ccc(C(=O)Nc2cc(OC)cc(OC)c2)cc1 | 7.08 µM (active) | –
19 | COc1ccc(S(=O)(=O)N2CCC[C@H]2C(=O)NC2=NCCS2)cc1 | inactive | –
20 | O=c1[nH]c(SCc2ccccc2[N+](=O)[O-])nc2nc[nH]c12 | – | -3.83% [at 11.4 µM] (inactive)
21 | CCOC(=O)c1cc(NC(=O)c2ccc(C)cc2)c(=O)oc1-c1ccccc1 | inactive | –
22 | Cc1cccc(CNc2ncncc2-c2ccccc2C(F)(F)F)c1 | 12.6 µM (active) | –
23 | COc1cccc([C@@H]2Oc3ccc(OC)cc3/C(=N/OC[C@@H](O)COCc3ccco3)[C@@H]2O)c1 | – | 5.07% [at 11.4 µM] (inactive)
24 | Cc1n[nH]c(=O)n1-c1cccc(C(F)(F)F)c1 | inactive | –
25 | O=C(c1cnccn1)N1CCC2(CC1)CCN(c1ccccc1)CC2 | inactive | –

Row | SMILES | AC50 | activity, negative = inhibition
26 | CC1(C)O[C@H]2[C@@H](c3[nH]nc4c(=O)[nH]c(=O)[nH]c34)OC[C@H]2O1 | – | 17% [at 11.4 µM] (inactive)
27 | CC(C)N1CCN(c2ccc(OC[C@@H]3CO[C@@](Cn4cncn4)(c4ccc(Cl)cc4Cl)O3)cc2)CC1 | inactive | –
28 | CN(Cc1ccco1)c1nc(-c2ccoc2)nc2ccccc12 | 15.8 µM (active) | –
29 | C[C@@H](C(=O)O)/C(=C/c1ccc2c(c1)OCO2)C(=O)O | – | 14.3% [at 11.4 µM] (inactive)
30 | CCn1c(-c2ccccc2Cl)nn(CC(=O)Nc2ccccc2OC)c1=S | inactive | –
31 | COc1ccc(CCN=CC2=C(O)CC(C)(C)CC2=O)cc1 | inactive | –
32 | C[C@@H](C(=O)O)[C@H]1C[C@]1(C)[C@H](NC(=O)OCc1ccccc1)c1ccccc1 | inactive | –
33 | CN(C)S(=O)(=O)Oc1ccsc1C(=O)Nc1ccc(Cl)cc1 | 22.4 µM (active) | –
34 | CC(=O)OCC(=O)[C@@]1(OC(C)=O)[C@H](C)C[C@H]2[C@@H]3C[C@H](F)C4=CC(=O)C=C[C@@]4(C)[C@]3(F)[C@H](O)C[C@@]21C | – | -1.58% [at 25.6 µM] (inactive)
35 | O=C(Nc1cccc([N+](=O)[O-])c1)c1ccc(CSc2ccccc2)cc1 | inactive | –
36 | Cc1nn(CC(=O)NCCN2CCOCC2)c(C)c1[N+](=O)[O-] | inactive | –
37 | Cc1cc(C(=O)CSc2nnc(N)s2)c(C)n1CCc1ccc(F)cc1 | 7.08 µM (active) | –
38 | COc1ccc(-n2c(=O)c(C)nc3cnc(Nc4cccc(OC)c4)nc32)cc1 | inactive | –
39 | Cc1sc(NC(=O)c2ccco2)c(C(c2ccncc2)N2CCOCC2)c1C (centres undefined) | inactive | –
40 | COc1ccccc1CNc1ccnc(-c2ccoc2)n1 | 15.8 µM (active) | –
41 | COC(=O)C1=C(N)N(c2ccccc2C(F)(F)F)C2=C(C(=O)CCC2)C1c1ccc2c(c1)OCO2 (centres undefined) | 28.2 µM (active) | –
42 | O=C(Cc1ccccc1)Nc1nc(=O)c2ccccc2s1 | inactive | –
43 | Cn1cnc2c(NCc3ccccc3)nc(NCCO)nc21 | 1.26 µM (active) | –
44 | COc1ccc(Oc2ncc3nc(-c4cn(C)c5ccccc45)c(=O)n(C)c3n2)cc1 | inactive | –
45 | CO/N=C\[C@@H](OC)[C@H](C)/C=C\CC(=O)OC | – | 9.03% [at 11.4 µM] (inactive)
46 | CN1CCN(c2ncc3nc(-c4ccc(F)cc4)c(=O)n(Cc4cccs4)c3n2)CC1 | inactive | –
47 | O=C(Cc1ccccc1)Nc1ccccc1N1CCOCC1 | inactive | –
48 | COC(=O)[C@H](N)Cc1ccc(Cl)cc1 | inactive | –
49 | O=c1cc(-c2ccccc2)[nH]n1-c1ccc([N+](=O)[O-])cc1 | inactive | –
50 | Cn1c(=O)c2[nH]c(CCS)nc2n(C)c1=O | – | 4.9% [at 11.4 µM] (inactive)

Row | SMILES | AC50 | activity, negative = inhibition
51 | COc1ccc(-n2c(=O)c(C)nc3cnc(N4CCNCC4)nc32)cc1 | inactive | –
52 | O=C(COc1ccc(Cl)cc1)Nc1ccc(N2CCN(C(=O)c3ccco3)CC2)cc1 | inactive | –
53 | CCc1nnc(NC(=O)CSc2ncnc3c2cnn3-c2ccc(OC)cc2)s1 | inactive | –
54 | CCc1c(C(=O)O)[nH]c2ccc(Br)cc12 | inactive | –
55 | Nc1nnc(SCCOc2cccc(Br)c2)s1 | 11.2 µM (active) | –
56 | COc1ccc(-n2c(=O)c(-c3ccc(F)c(F)c3)nc3cncnc32)cc1 | inactive | –
57 | CCCCn1c(NCc2ccccc2NS(=O)(=O)c2ccc(C)cc2)nc2ccccc21 | 0.501 µM (active) | –
58 | NNCCc1ccccc1 | 6.31 µM (active) and 2.51 µM (active) | –
59 | COc1cccc(Cn2c(=O)c(CCc3ccccc3)nc3cnc(OC)nc32)c1 | inactive | –
60 | C[C@@H](CCc1ccc(O)cc1)NCCc1ccc(O)c(O)c1 | inactive | –
61 | N#C/C(=C\NC(=S)c1ccncc1)c1nc2ccccc2s1 | – | -9.99% [at 11.4 µM] (inactive)
62 | COc1ccc2[nH]cc(CCNc3nc(-c4ccoc4)nc4ccccc34)c2c1 | 12.6 µM (active) | –
63 | O=C1c2ccccc2C(=O)C1c1ccccc1 | inactive | –
64 | O=C1N=C(N2CCOCC2)S/C1=C/c1cccs1 | inactive | –
65 | Cn1c(=O)cnc2cnc(Nc3ccccc3)nc21 | inactive | –
66 | CC(=O)NC1=NC(=O)C(C)S1 (centres undefined) | inactive | –
67 | CCc1nc(N2CCC3(CC2)OCCO3)c2nnn(Cc3ccccc3Cl)c2n1 | inactive | –
68 | c1cncc(-c2nccc(NCc3cccs3)n2)c1 | 0.631 µM (active) | –
69 | Oc1oc(-c2ccccc2)nc1C=Nc1ccccc1 | inactive | –
70 | CN(Cc1ccco1)c1ncnc2ccc(-c3cccc(NS(C)(=O)=O)c3)cc12 | 20 µM (active) | –
71 | FC(F)(F)c1ccccc1-c1cncnc1NCCc1cnc[nH]1 | 12.6 µM (active) | –
72 | O=C(O)CCC(=O)c1ccc2sc3ccccc3c2c1 | – | -3.63% [at 11.4 µM] (inactive)
73 | CC(C)(C)c1nnc(NC(=O)c2cc(-c3ccccc3)nc3ccccc23)s1 | inactive | –
74 | Clc1ccc2c(NCCNc3ccnc4cc(Cl)ccc34)ccnc2c1 | – | -10.3% [at 11.4 µM] (inactive)
75 | COc1ccc2c(OC)c3ccoc3nc2c1OC | inactive | –

Row | SMILES | AC50 | activity, negative = inhibition
76 | C[C@H](NC[C@H](O)CP(=O)(O)CC1CCCCC1)c1ccc(Cl)c(Cl)c1 | inactive | –
77 | CN(Cc1ccco1)c1ccnc(-c2cccnc2)n1 | 7.94 µM (active) | –
78 | COc1cc(C(=O)Oc2ccccc2/C=N/NC(=O)c2ccc(C)cc2)cc(OC)c1OC | inactive | –
79 | O=C(/C=C/c1cccc(Cl)c1)Nc1ccncc1 | 7.94 µM (active) | –
80 | COc1ccccc1CN1C(=O)c2ccncc2C1=O | inactive | –
81 | CN(C)C(=O)c1ccc(-c2nccc(Nc3ccc(F)cc3)n2)cc1 | inactive | –
82 | Cc1nn(C(=O)c2ccco2)c(C)c1Sc1ccc(Br)cc1 | inactive | –
83 | O=c1cnc2cnc(N3CCOCC3)nc2n1C[C@H]1CCCO1 | inactive | –
84 | Cc1cnc(CNc2ncnc3ccc(-c4ccccc4Cl)cc23)cn1 | 15.8 µM (active) | –
85 | COc1ccc(/C=C/C(=O)Nc2ccccc2C(=O)N2CCCC2)cc1 | inactive | –
86 | COc1ccc(NC(=O)N2CCC3(CC2)CCN(S(C)(=O)=O)CC3)cc1 | inactive | –
87 | Cc1c(N(C)CS(=O)(=O)O)c(=O)n(-c2ccccc2)n1C | – | 10.2% [at 25.6 µM] (inactive)
88 | CC1CN(C(=O)CN2C(=O)NC3(CCCCCC3)C2=O)CC(C)O1 (centres undefined) | inactive | –
89 | CSc1nc2c(c(C(F)(F)F)n1)CC(C)CC2 (centres undefined) | inactive | –
90 | CN1C(=O)/C(=C\c2ccccc2)Sc2ccc(C(=O)N3CCN(c4ccccn4)CC3)cc21 | inactive | –
91 | O=C(Nc1c2c(nn1-c1ccc(F)cc1)CS(=O)(=O)C2)C12CC3CC(CC(C3)C1)C2 | inactive | –
92 | Nc1nc2c(c(=O)[nH]1)N[C@H](CCNc1ccc(C(=O)O)cc1)CN2 | – | 1.76% [at 11.4 µM] (inactive)
93 | CN(C)S(=O)(=O)c1nc(Cl)c2[nH]cnc2n1 | – | 9.4% [at 11.4 µM] (inactive)
94 | CCCS(=O)(=O)N1CCCC(C(=O)NCc2cccnc2)C1 (centres undefined) | inactive | –
95 | O=C(O)Cc1cc(I)c(Oc2ccc(O)c(I)c2)c(I)c1 | inactive | –
96 | O=c1c(-c2cccs2)nc2cnc(Oc3ccccc3)nc2n1C1CC1 | inactive | –
97 | COc1cc2c(cc1OC)C(C(=O)Nc1ccccn1)C(c1cccnc1)N(C)C2=O (centres undefined) | inactive | –
98 | O=C(N/N=C/c1cccc(C(F)(F)F)c1)C1CCN(c2ncc(C(F)(F)F)cc2Cl)CC1 | inactive | –
99 | O=C1[C@@H]2[C@H]3[C@H](O)[C@H](O)C/C(=N/OC[C@@H](O)COCc4ccco4)[C@H]3CC[C@H]2C(=O)N1c1ccc(F)cc1F | – | -0.021% [at 11.4 µM] (inactive)
